# Data: paper PMC5540273 (PLoS ONE, 2017)
# Where two headings read alike, the source gives them in different places.
# Key:
# Conditions in all cases: n = 1
# YES = system: T1, YES
# T1 construct: gene YES1
# YSK1 = system: T2, YSK1
# T2 construct: gene STK25
# YSK4 = system: T3, YSK4
# T3 construct: gene MAP3K19
# ZAK = system: ZAK
# ZAP70 = system: ZAP70
# p38-alpha = system: T4, p38-alpha
# T4 construct: gene MAPK14
# p38-beta = system: T5, p38-beta
# T5 construct: gene MAPK11
# p38-delta = system: p38-delta
# p38-gamma = system: T6, p38-gamma
# T6 construct: gene MAPK12
# [1] = concentration: 1 μM, replicates: in singlicate
# 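Note: KINOMEscan kinase panel screen.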
smiles,measurement,setting,value
Cc1cc(N2Cc3ccccc3C2)nc(Nc2ccc(S(=O)(=O)N3CCOCC3)cc2)n1.Cl [GSK1669917],%Inh,YES; [1],5%
same,%Inh,YSK1; [1],0%
same,%Inh,YSK4; [1],0%
same,%Inh,ZAK; [1],0%
same,%Inh,ZAP70; [1],0%
same,%Inh,p38-alpha; [1],3%
same,%Inh,p38-beta; [1],0%
same,%Inh,p38-delta; [1],46%
same,%Inh,p38-gamma; [1],3%
Cc1cc(NCC(c2ccccc2)c2ccccc2)nc(NCc2ccc(C(F)(F)F)cc2)n1 [GW497681],%Inh,YES; [1],0%
same,%Inh,YSK1; [1],0%
same,%Inh,YSK4; [1],13%
same,%Inh,ZAK; [1],0%
same,%Inh,ZAP70; [1],7%
same,%Inh,p38-alpha; [1],7%
same,%Inh,p38-beta; [1],0%
same,%Inh,p38-delta; [1],45%
same,%Inh,p38-gamma; [1],0%
COc1cccc(-c2cc(-c3c[nH]nc3-c3ccccn3)ccn2)c1 [GW680338],%Inh,YES; [1],0%
same,%Inh,YSK1; [1],0%
same,%Inh,YSK4; [1],0%
same,%Inh,ZAK; [1],0%
same,%Inh,ZAP70; [1],10%
same,%Inh,p38-alpha; [1],27%
same,%Inh,p38-beta; [1],7%
same,%Inh,p38-delta; [1],20%
same,%Inh,p38-gamma; [1],0%
O=C(Nc1n[nH]c2cc(-c3cccc(F)c3F)ccc12)C1CC1 [SB-733894],%Inh,YES; [1],0%
same,%Inh,YSK1; [1],0%
same,%Inh,YSK4; [1],74%
same,%Inh,ZAK; [1],0%
same,%Inh,ZAP70; [1],60%
same,%Inh,p38-alpha; [1],0%
same,%Inh,p38-beta; [1],2%
same,%Inh,p38-delta; [1],0%
same,%Inh,p38-gamma; [1],24%
CC1=C(C(=O)Nc2cc3cn[nH]c3cc2F)C(c2ccc(C(F)(F)F)cc2)CC(=O)N1 (stereo not drawn) [GSK429286],%Inh,YES; [1],17%
same,%Inh,YSK1; [1],0%
same,%Inh,YSK4; [1],9%
same,%Inh,ZAK; [1],9%
same,%Inh,ZAP70; [1],0%
same,%Inh,p38-alpha; [1],0%
same,%Inh,p38-beta; [1],0%
same,%Inh,p38-delta; [1],21%
same,%Inh,p38-gamma; [1],0%
CC(C)(C)c1ccc(C(=O)Nc2cn3cc(-c4cccnc4)ccc3n2)cc1,%Inh,YES; [1],10%
same,%Inh,YSK1; [1],1%
same,%Inh,YSK4; [1],66%
same,%Inh,ZAK; [1],19%
same,%Inh,ZAP70; [1],0%
same,%Inh,p38-alpha; [1],1%
same,%Inh,p38-beta; [1],30%
same,%Inh,p38-delta; [1],46%
same,%Inh,p38-gamma; [1],21%
CCCc1ccc(S(=O)(=O)NC2CCN(c3ccnc(Nc4ccc(F)cc4)n3)C2)cc1 (stereo not drawn) [GSK1379715],%Inh,YES; [1],22%
same,%Inh,YSK1; [1],100%
same,%Inh,YSK4; [1],31%
same,%Inh,ZAK; [1],67%
same,%Inh,ZAP70; [1],0%
same,%Inh,p38-alpha; [1],3%
same,%Inh,p38-beta; [1],0%
same,%Inh,p38-delta; [1],29%
same,%Inh,p38-gamma; [1],0%
NC(=O)c1nnc2ccccc2c1N,%Inh,YES; [1],0%
same,%Inh,YSK1; [1],2%
same,%Inh,YSK4; [1],88%
same,%Inh,ZAK; [1],0%
same,%Inh,ZAP70; [1],0%
same,%Inh,p38-alpha; [1],71%
same,%Inh,p38-beta; [1],0%
same,%Inh,p38-delta; [1],0%
same,%Inh,p38-gamma; [1],43%
CN(C)CCN(C)C(=O)c1cc(-c2ccncc2)c(-c2ccc(Cl)c(O)c2)o1.Cl.Cl [SB-710397],%Inh,YES; [1],0%
same,%Inh,YSK1; [1],0%
same,%Inh,YSK4; [1],57%
same,%Inh,ZAK; [1],41%
same,%Inh,ZAP70; [1],35%
same,%Inh,p38-alpha; [1],82%
same,%Inh,p38-beta; [1],0%
same,%Inh,p38-delta; [1],51%
same,%Inh,p38-gamma; [1],29%
Nc1nc(-c2nccs2)c(-c2ccnc3ccccc23)s1 [GW693542],%Inh,YES; [1],17%
same,%Inh,YSK1; [1],10%
same,%Inh,YSK4; [1],28%
same,%Inh,ZAK; [1],39%
same,%Inh,ZAP70; [1],0%
same,%Inh,p38-alpha; [1],0%
same,%Inh,p38-beta; [1],0%
same,%Inh,p38-delta; [1],22%
same,%Inh,p38-gamma; [1],30%
Cc1c(Cn2ccn3c(=O)cc(N4CCOCC4)nc23)cccc1C(F)(F)F [GSK2289044],%Inh,YES; [1],3%
same,%Inh,YSK1; [1],0%
same,%Inh,YSK4; [1],43%
same,%Inh,ZAK; [1],8%
same,%Inh,ZAP70; [1],0%
same,%Inh,p38-alpha; [1],0%
same,%Inh,p38-beta; [1],0%
same,%Inh,p38-delta; [1],12%
same,%Inh,p38-gamma; [1],12%
CC(C)(C)c1ccc(C(=O)Nc2cn3cc(Cl)ccc3n2)cc1,%Inh,YES; [1],0%
same,%Inh,YSK1; [1],0%
same,%Inh,YSK4; [1],5%
same,%Inh,ZAK; [1],0%
same,%Inh,ZAP70; [1],4%
same,%Inh,p38-alpha; [1],0%
same,%Inh,p38-beta; [1],0%
same,%Inh,p38-delta; [1],39%
same,%Inh,p38-gamma; [1],10%
Cn1ccc2ncnc(Oc3ccc(NC(=O)Nc4ccccc4)cc3)c21,%Inh,YES; [1],0%
same,%Inh,YSK1; [1],0%
same,%Inh,YSK4; [1],93.1%
same,%Inh,ZAK; [1],0%
same,%Inh,ZAP70; [1],0%
same,%Inh,p38-alpha; [1],0%
same,%Inh,p38-beta; [1],0%
same,%Inh,p38-delta; [1],6%
same,%Inh,p38-gamma; [1],0%
Cc1ccc(C(=O)Nc2ccc(Nc3ccnc4cc(-c5ccccn5)ccc34)cc2O)cc1.Cl [GW440146],%Inh,YES; [1],42%
same,%Inh,YSK1; [1],0%
same,%Inh,YSK4; [1],14%
same,%Inh,ZAK; [1],48%
same,%Inh,ZAP70; [1],9%
same,%Inh,p38-alpha; [1],0%
same,%Inh,p38-beta; [1],0%
same,%Inh,p38-delta; [1],42%
same,%Inh,p38-gamma; [1],11%
Cc1ccc(NC(=O)Nc2cccc(C(F)(F)F)c2)cc1 [GSK955403],%Inh,YES; 1 µM,10%
same,%Inh,YSK1; 1 µM,0%
same,%Inh,YSK4; 1 µM,0%
same,%Inh,ZAK; 1 µM,39%
same,%Inh,ZAP70; 1 µM,0%
same,%Inh,p38-alpha; 1 µM,10%
same,%Inh,p38-beta; 1 µM,57%
same,%Inh,p38-delta; 1 µM,0%
same,%Inh,p38-gamma; 1 µM,46%
CN1C(=O)C(Nc2ccc(Cl)c(C(=O)O)c2)=C(c2ccc(Cl)cc2)C1=O [SB-404290],%Inh,YES; [1],6%
same,%Inh,YSK1; [1],0%
same,%Inh,YSK4; [1],4%
same,%Inh,ZAK; [1],0%
same,%Inh,ZAP70; [1],1%
same,%Inh,p38-alpha; [1],5%
same,%Inh,p38-beta; [1],2%
same,%Inh,p38-delta; [1],0%
same,%Inh,p38-gamma; [1],27%
Cl.NC(=O)c1cccc(Nc2nccc(Nc3ccc(Oc4cccc(Cl)c4)c(Cl)c3)n2)c1 [GW659008],%Inh,YES; [1],54%
same,%Inh,YSK1; [1],0%
same,%Inh,YSK4; [1],0%
same,%Inh,ZAK; [1],53%
same,%Inh,ZAP70; [1],0%
same,%Inh,p38-alpha; [1],8%
same,%Inh,p38-beta; [1],0%
same,%Inh,p38-delta; [1],38%
same,%Inh,p38-gamma; [1],0%
Cl.O=C(Nc1cccc(-c2nn3ncccc3c2-c2ccnc(Nc3cccnc3)n2)c1)c1c(F)cccc1F [GSK312879],%Inh,YES; [1],73%
same,%Inh,YSK1; [1],0%
same,%Inh,YSK4; [1],32%
same,%Inh,ZAK; [1],28%
same,%Inh,ZAP70; [1],0%
same,%Inh,p38-alpha; [1],3%
same,%Inh,p38-beta; [1],6%
same,%Inh,p38-delta; [1],24%
same,%Inh,p38-gamma; [1],0%
